Screening data: PubChem BioAssay, The Scripps Research Institute Molecular Screening Center
Compounds with a hit are over-represented: about 4.1% of the library has one in this group of screens.
DAX1 inh-1 – NR0B1 (DAX1) inhibition | HEK293 Gal4-DAX1 luciferase reporter, luminescence | inhibition, % at 6.75 µM | 340,000 tested, 0.99% active | AID 504766;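 active = inhibition above the mean over all tested compounds plus 3 SD, cut at about 4.2% in these data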;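 also: 0% = DAX1-transfected cells with DMSO and 100% = empty-vector control cells with DMSO; inhibition shows as a rise in luminescence from relieved DAX1 repression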
hgDAF-12 ag – hgDAF-12 agonism, primary luciferase screen; HEK293 GAL4-hgDAF12 UAS-luciferase reporter, agonist luminescence; normalized to butyrate control; 370,000 tested, 1.8% active; AID 687014; activation, % at 6.8 µM;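 active = activation above a cutoff set at the mean of all screened compounds plus 3 SD, cut at about 10% in these data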;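 also: 0% = DMSO wells and 100% = sodium butyrate wells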
ssDAF12 agonist – activates DAF-12 receptor from parasite S. stercoralis | activation, % at 6.8 µM | HEK293 ssDAF-12/GRIP1 lit1-tk-luc reporter, luminescence; % of 3 µM dafachronic acid response | 370,000 tested, 1% active;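 active = activation above the mean over all tested compounds plus 3 SD, cut at about 0.9% in these data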;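 also: 0% = DMSO-only wells and 100% = 3 µM delta7-dafachronic acid wells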
DAX1 inh-2 – blocks DAX1 repression of SF-1 activated StAR promoter; 370,000 tested, 1.1% active; inhibition, % at 6.8 µM; HEK293T StAR-luciferase reporter, SF-1/DAX-1 repression relief;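 active = inhibition above the mean over all tested compounds plus 3 SD, cut at about 3.6% in these data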;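 also: 0% = DAX-1 cells with DMSO and 100% = cells lacking DAX-1 with DMSO; higher inhibition means more luminescence from relief of DAX-1 repression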
hcDAF-12 act – activates DAF-12 receptor from parasite H. contortus; HEK293 hcDAF-12 lit1-tk-luc reporter, luminescence; 0% DMSO, 100% Δ7-dafachronic acid; activation, % at 6.8 µM; 370,000 tested, 1.4% active; AID 652067;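 active = activation above the mean of all tested compounds plus 3 SD, cut at about 5.5% in these data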;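 also: 100% = response to 3 µM Δ7-dafachronic acid high control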
DAX1 conf – NR0B1 (human) inhibition, confirmation; shares compounds with DAX1 inh-2; HEK293T StAR-promoter luciferase reporter, SF-1/DAX-1 repression; inhibition, % at 6.8 µM; 2,400 tested, 87% active;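 active = inhibition above the average of every tested compound plus 3 SD, cut at about 3.8% in these data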;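 also: 0% = DAX-1 cells with DMSO and 100% = no DAX-1 control cells with DMSO; active compounds raise luminescence by relieving repression of the StAR reporter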
Target sequence (P51843 whole entry, looked up): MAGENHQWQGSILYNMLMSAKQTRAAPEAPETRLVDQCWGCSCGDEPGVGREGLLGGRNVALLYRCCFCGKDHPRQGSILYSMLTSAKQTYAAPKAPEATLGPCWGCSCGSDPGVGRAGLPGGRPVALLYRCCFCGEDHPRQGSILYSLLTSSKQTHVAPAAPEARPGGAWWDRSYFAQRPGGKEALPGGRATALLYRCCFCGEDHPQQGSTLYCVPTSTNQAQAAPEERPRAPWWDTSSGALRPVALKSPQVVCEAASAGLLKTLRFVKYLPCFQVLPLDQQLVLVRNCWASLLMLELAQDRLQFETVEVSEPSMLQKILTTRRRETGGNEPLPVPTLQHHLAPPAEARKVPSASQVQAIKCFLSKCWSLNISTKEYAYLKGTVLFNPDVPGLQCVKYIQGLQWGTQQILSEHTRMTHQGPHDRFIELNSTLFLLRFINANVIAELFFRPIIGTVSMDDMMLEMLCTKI
SF1 AF2mut Luc – counter-screen for DAX1 inhibitors: nonselective inhibitors with SF-1 AF2 mutant; 2,400 tested, 78% active; HEK293 StAR-luciferase, luminescence; inhibition, % at 6.8 µM; shares compounds with DAX1 inh-2; AID 652136;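 active = inhibition above the mean of all tested compounds plus 3 SD, cut at about 3% in these data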;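 also: 0% = DAX-1 transfected cells with DMSO and 100% = cells without DAX-1 with DMSO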
Numbers without * were called inactive; nt = no result shown.

SMILES	DAX1 inh-1	hgDAF-12 ag	ssDAF12 agonist	DAX1 inh-2	hcDAF-12 act	others
Cc1ccc(NC(=O)CCc2c(C)nn(-c3ccc(N4CCCCC4)nn3)c2C)cc1F	0	11*	0	10*	1	DAX1 conf=8.2*;SF1 AF2mut Luc=4.0*
CCOC(=O)Cn1nc(-c2ccc(C)cc2)c2ccccc2c1=O	-1	-5	-2	1	-2
C=C[C@@]1(C)CC(=O)[C@]2(O)[C@@]3(C)[C@@H](O)CCC(C)(C)[C@@H]3[C@H](O)[C@H](OC(C)=O)[C@@]2(C)O1	1	-11	-2	9.6*	-5	DAX1 conf=22*;SF1 AF2mut Luc=-6
CCOC(=O)Cn1cc(CN2C(C(=O)OC)CN(Cc3ccc(C)cc3)CCS2(=O)=O)nn1 (configuration not stated)	nt	-3	-1	0	2
COc1ccc(NC(=O)c2cccc(F)c2)cc1Cl	2	9	-1	0	2
COC(=O)[C@]12C[C@H](CC(=O)NCC3CCCCC3)C(=O)N(CCc3ccc(OC)c(OC)c3)C1=C[C@H](C(C)C)O[C@@H]2C1CC1	nt	1	-1	1	-2
Cc1ccccc1CNC(=O)C1C2C=CC3(CN(Cc4ccccc4)C(=O)C13)O2 (configuration not stated)	nt	1	-1	0	1
COC(=O)C1=C(C)NC2=C(C(=O)CCC2)C1c1coc2ccccc2c1=O (configuration not stated)	-1	1	0	-1	2
CC(Sc1nnc(-c2ccc(OC(F)F)cc2)n1N)C(=O)NCC1CCCO1 (configuration not stated)	0	1	-1	4.4*	0
O=C(COc1ccccc1)Nc1cc(S(=O)(=O)N2CCOCC2)ccc1N1CCCC1	0	-2	-1	-2	-1
CN(C)c1cccc(C(=O)N/N=C/c2ccccc2F)c1	-2	12*	0	8.5*	4	DAX1 conf=8.7*;SF1 AF2mut Luc=1
O=C(C1CCCN1S(=O)(=O)c1cccc2nsnc12)N1CCN(c2ccccc2)CC1 (configuration not stated)	-1	nt	nt	nt	nt
CCOC(=O)N1CCN(C(=O)c2ccc3oc(CCCc4ccccc4)nc3c2)CC1	2	8	-1	5.2*	3	DAX1 conf=6.0*;SF1 AF2mut Luc=2
O=S(=O)(c1ccccc1)N1CCCc2nc(-c3ccccc3)ccc21	nt	0	-1	1	1
COc1ccc(C=C(C#N)c2ccc(OC)cc2)cc1	4	17*	0	6.7*	3	DAX1 conf=9.1*;SF1 AF2mut Luc=4.0*
Cc1[nH]c2ccc(C(=O)N3CCCCC3)cc2c1C	3	11*	1	6.3*	2	DAX1 conf=9.5*;SF1 AF2mut Luc=3.6*
CCN1CCc2c(sc(NC(=O)c3ccc(S(=O)(=O)N4CC(C)OC(C)C4)cc3)c2C(N)=O)C1 (configuration not stated)	-1	2	-1	4.8*	-1	DAX1 conf=2;SF1 AF2mut Luc=3.7*
Cc1ccnc(NC(=O)CNC(=O)c2ccccc2Br)c1	1	7	0	5.0*	2	DAX1 conf=7.0*;SF1 AF2mut Luc=3.7*
C[C@H](CO)N1C[C@H](C)[C@@H](CN(C)S(=O)(=O)c2ccc(F)cc2)Oc2cc(Br)ccc2S1(=O)=O	nt	-2	-1	0	-1
O=C(Nc1ccc(Cl)cc1[N+](=O)[O-])c1ccc2c(c1)OCCO2	0	6	-1	4.7*	2	DAX1 conf=10*;SF1 AF2mut Luc=4.2*
Cc1nc2ccc(NC(=O)CS(=O)(=O)c3ccccc3)cc2s1	1	7	0	6.0*	1	DAX1 conf=5.6*;SF1 AF2mut Luc=3.0*
O=C(NN=Cc1ccccc1Cl)c1ccccc1	4	12*	0	5.2*	2	DAX1 conf=14*;SF1 AF2mut Luc=6.9*
O=C(Cc1cccc2ccccc12)Nc1ccc(O)cc1C(=O)O	1	4	-1	0	0
CCOCC(=O)Nc1c(C(=O)Nc2ccc3c(c2)OCCO3)oc2ccccc12	0	10	0	7.0*	1	DAX1 conf=6.3*;SF1 AF2mut Luc=3.1*
O=C(NCCN1C(=O)C2C3C=CC(C3)C2C1=O)Nc1cccnc1 (configuration not stated)	-1	-1	-1	0	-1
SMILES	DAX1 inh-1	hgDAF-12 ag	ssDAF12 agonist	DAX1 inh-2	hcDAF-12 act	others
CCN=c1scc(-c2ccco2)n1/N=C/c1ccc(OC)c(O)c1	2	10	0	5.0*	3	DAX1 conf=15*;SF1 AF2mut Luc=7.3*
Cc1ccc(-c2nnc(SCC(=O)Nc3ccc(Oc4ccccc4)cc3)n2-c2ccc(Cl)cc2)cc1	nt	-2	-1	-1	0
CC(=O)c1ccc(NC(=O)C2CCCN2S(=O)(=O)c2ccc(F)cc2)cc1 (configuration not stated)	-1	2	-2	0	-3
CCN(CCn1cccn1)C(=O)c1cc(COc2ccccc2SC)on1	3	10	0	4.6*	1	DAX1 conf=7.1*;SF1 AF2mut Luc=5.4*
O=C1CCn2nc(-c3ccc(Cl)cc3)cc2N1	3	8	1.0*	5.3*	5	DAX1 conf=6.3*;SF1 AF2mut Luc=4.3*
Nc1cc(-c2ccc(Cl)cc2)nn1-c1ccccc1	2	9	-1	1	2
CC(C)C[C@@H](CN1CCC[C@@H]1CN1C(=S)NC[C@@H]1Cc1ccccc1)N1C[C@H](Cc2ccc(O)cc2)N(CC2CCCCCC2)C1=S	nt	1	-1	5.0*	-2	DAX1 conf=-1;SF1 AF2mut Luc=0
CSc1nnc(NC(=O)c2ccc3c(c2)OCO3)s1	-1	11*	0	13*	6.0*	DAX1 conf=3;SF1 AF2mut Luc=-1
CCOC(=O)N1CCN(C(=O)C[C@H]2C[C@@]3(C(=O)OC)C(=C[C@H](C(C)C)O[C@@H]3C3CC3)N(Cc3cccc4ccccc34)C2=O)CC1	nt	-5	-1	-1	-3
Cc1ccc(C(=O)NCc2ccccc2F)cc1S(=O)(=O)N1CCCC1	1	0	-1	0	-2
CCC(C)N(C(=O)CNc1nnnn1-c1ccccc1)C(C)CC (configuration not stated)	nt	-2	-1	0	-1
COC(=O)[C@]12C[C@H](CC(=O)N3CCN(C(=O)c4ccco4)CC3)C(=O)N(Cc3ccc4c(c3)OCO4)C1=C[C@H](C(C)C)O[C@@H]2C1CC1	nt	-1	-2	0	-2
COc1cccc(N2CCN(CC(=O)NCc3ccc(F)cc3)CC2)c1	nt	0	-2	-1	-3
COc1ccc(C2CC(=O)C(c3ccc(F)cc3)=CN2Cc2ccccc2)cc1 (configuration not stated)	nt	0	-1	-1	-3
CC1(C)CC(=O)c2sc(N3CCCCC3)nc2C1	3	4	0	1	1
Cc1nn2c(=O)cc(COC(=O)c3c(F)cccc3Cl)nc2s1	2	8	0	8.6*	1	DAX1 conf=6.4*;SF1 AF2mut Luc=6.2*
COC(=O)[C@]12CCCCC=C1N(CCc1ccc(OC)c(OC)c1)C(=O)[C@H](CC(=O)NCc1cccc3ccccc13)C2	nt	0	-1	4.6*	-1	DAX1 conf=3;SF1 AF2mut Luc=6.3*
COc1cc(Cl)ccc1OCc1cc(C(=O)N2C[C@H]3CC[C@H]2C3)no1	3	8	0	5.5*	2	DAX1 conf=4.7*;SF1 AF2mut Luc=4.0*
Cc1ccnc(NC(=O)c2ccc(S(=O)(=O)N3CCC(C)CC3)cc2)c1	2	11*	0	11*	4	DAX1 conf=13*;SF1 AF2mut Luc=7.6*
Cc1ccc(NC(=O)CCl)cc1S(=O)(=O)N1CCCCCC1	0	-11	-1	-2	-1
CCCCN1CCCOc2cc(Br)ccc2S1(=O)=O	nt	-1	0	0	0
